PubChem BioAssay (NCI)
Compounds without any hit were thinned out: in the full panel of roughly 79,000, 15% have a hit. Unmarked numbers belong to inactive results. Calls of active or inactive are those of the source. Rule as the data show it: active = growth inhibition above about 70%; inactive = the rest.

Experiments:
[1] = NCI Yeast Anticancer Drug Screen. Data for the rad50 strain (AID 155);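 also: 0% = growth of vehicle-only cultures of the same strain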; settings: S. cerevisiae rad50 strain growth inhibition, active compounds read high
In short: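 Relative growth inhibition (compound vs vehicle) was measured in yeast with a defined repair-gene alteration.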

[2] = NCI Yeast Anticancer Drug Screen. Data for the mec2-1 strain (AID 157); settings: S. cerevisiae mec2-1 strain, active compounds read high
In short: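 Each compound was tested on mec2-1 yeast, a strain altered in DNA damage repair or cell cycle control. Growth inhibition is reported relative to vehicle.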

[3] = NCI Yeast Anticancer Drug Screen. Data for the sgs1 mgt1 strain (AID 161);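 also: 0% = growth of cultures given vehicle only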; settings: S. cerevisiae sgs1 mgt1 strain, active compounds read high
In short: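 Test agents were incubated with a DNA-repair-mutant yeast strain. Growth was then read and compared against vehicle-treated controls.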

[4] = NCI Yeast Anticancer Drug Screen. Data for the cln2 rad14 strain (AID 165);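 also: 0% = growth equal to vehicle treated cultures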; settings: S. cerevisiae cln2 rad14 strain, active compounds read high
In short: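 Test compounds were added to cln2 rad14 yeast cultures; inhibition of growth was then determined by comparison with vehicle treatment.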

[5] = NCI Yeast Anticancer Drug Screen. Data for the bub3 strain (AID 167); settings: S. cerevisiae bub3 mutant strain, active compounds read high
In short: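 Screening used yeast with an engineered genetic alteration affecting cell cycle control. Compound-exposed cultures were compared with vehicle cultures, and reduced growth was taken as inhibition.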

[6] = NCI Yeast Anticancer Drug Screen. Data for the mlh1 rad18 strain (AID 175); settings: S. cerevisiae mlh1 rad18 strain growth inhibition, active compounds read high
In short: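 Inhibition values reflect reduced growth of mutant yeast versus vehicle-treated controls following compound exposure; the mutations affect DNA damage repair.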

[7] = at 5.0 µM (retest, dose inferred, filed as 0.5)
[8] = at 50.0 µM (retest, dose inferred, filed as 5.0)

Compound	growth inhibition [1, 7]	growth inhibition [1, 8]	growth inhibition ([1]; at 50.0 µM)	growth inhibition [2, 7] [%]	growth inhibition [2, 8]	growth inhibition ([2]; at 50.0 µM)	growth inhibition [3, 7]	growth inhibition [3, 8]	growth inhibition ([3]; at 50.0 µM)	growth inhibition [4, 7]	growth inhibition [4, 8]	growth inhibition ([4]; at 50.0 µM)	growth inhibition [5, 7]	growth inhibition [5, 8]	growth inhibition ([5]; at 50.0 µM)	growth inhibition [6, 7]	growth inhibition [6, 8]	growth inhibition ([6]; at 50.0 µM)
C1=CC2OC2CCCCCCCC1 (mixture of isomers)	7%	75% (active)	83.2% (active)	0	80% (active)	62.5%	2%	78% (active)	84.8% (active)	-2%	59%	31.6%	-5%	73% (active)	50.7%	1%	90% (active)	70.9% (active)
OCCSCc1cc(Cl)cc(Cl)c1O	7%	76% (active)	56%	-12	60%	48.2%	-6%	90% (active)	78.7% (active)	-10%	44%	44.4%	-6%	77% (active)	78% (active)	0%	91% (active)	78.8% (active)
CCOC(=O)C(NC(C)=O)[CH](c1ccccc1)[Sn]([Cl])([c]1ccccc1)[c]1ccccc1 (configuration not stated)	-7%	-13%	59.4%	-1	-12%	65.7%	-8%	-5%	64.7%	-22%	-2%	49.1%	-14%	12%	37.4%	1%	1%	60.5%
Cc1ccc(NC2=CC(=O)C(NO)c3ccccc32)cc1 (configuration not stated)	14%	66%	38.6%	19	66%	20.6%	16%	68%	35.6%	10%	40%	44.5%	21%	83% (active)	21.9%	13%	79% (active)	60.5%
O=C1c2cc(Br)ccc2NC1(c1c[nH]c2ccccc12)c1c[nH]c2ccccc12	98% (active)	95% (active)	91.8% (active)	58	90% (active)	94.8% (active)	99% (active)	96% (active)	94.6% (active)	98% (active)	94% (active)	93.2% (active)	95% (active)	95% (active)	93.8% (active)	99% (active)	95% (active)	92.8% (active)
NS(=O)(=O)c1ccc(NC(=O)Cc2nc3ccccc3s2)cc1	36%	99% (active)	91% (active)	40	99% (active)	91% (active)	54%	100% (active)	93.2% (active)	31%	94% (active)	90.7% (active)	49%	99% (active)	92% (active)	65%	99% (active)	91.2% (active)
O=S(O)CCCCCSSc1ccc(Cl)cc1	3%	81% (active)	98% (active)	9	100% (active)	95.8% (active)	5%	97% (active)	98.8% (active)	-2%	97% (active)	98.2% (active)	25%	99% (active)	99% (active)	8%	97% (active)	98.2% (active)
Nc1ccccc1C(=O)NCCc1c[nH]c2ccccc12	1%	34%	6.35%	-3	6%	11.8%	4%	40%	33.8%	-5%	27%	66.6%	-7%	18%	48.5%	3%	38%	7%
CC(=O)/C=N/Nc1ccccc1	15%	20%	42.1%	3	7%	3.5%	-9%	11%	33%	0%	-8%	-9.5%	-1%	3%	7.2%	14%	32%	58.6%
